Marburg entry inh – inhibitors of Marburg virus binding or cell entry. Marburg virus pseudotyped entry inhibition, cell reporter. Potency, µM (doses to about 37.8 µM), for the others: at the top dose activity change, negative = inhibition, usual class: inhibitors. 300,000 tested, 1.8% active; calls by dose curve; tested in HEK293 cells; further: potency means the concentration at half of the fitted maximal effect; on the % scale 0 is the no-effect control and ±100 the full control effect
Shiga toxin inh – inhibitors of Shiga toxin in Vero cells. Vero cells, Shiga toxin protein synthesis inhibition reporter. inhibition, % at 38.7 µM. 290,000 tested, 9.2% active. AID 2315; in the data active means inhibition mostly above about 28%, no sharp cut-off; inactive means mostly below about 43%; further: 0% is about no effect
AMA1-RON2 inh – inhibitors of Plasmodium falciparum AMA1-RON2 interaction; Potency, µM (series often up to 58.2 µM), inactives show at the highest dose activity change, negative = inhibition, usual class: inhibitors; AID 720542; AlphaScreen AMA1-biotinylated RON2 peptide binding; 360,000 tested, 0.2% active; active means well fitted inhibition curve with a large enough effect; inconclusive means small, poorly fitted or top-dose-only effect; inactive means no such curve, though single readings can be large or run the other way;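 further: potency means the concentration at half of the fitted maximal effect; 0% = vehicle wells and -100% = peptide control; nearly all actives have a fitted effect of over 45% in size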
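AMA1 (3D7) with his tag at 25 nM final met compounds first, then biotinylated RON2 peptide at 25 nM; detection used donor plus acceptor beads, 10 µg/mL apiece, read by AlphaScreen after 30 min at room temperature.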
CHX counter – affects cycloheximide protein synthesis inhibition readout, counter-screen; cell reporter, cycloheximide protein synthesis inhibition counterscreen; max response, %; 300,000 tested, 12% active; in the data active means max response mostly above about 13%, no sharp cut-off; inactive means mostly below about 14%; further: read at 38.3 µM for the half of the compounds with a filed dose; 0% is about no effect
Lassa entry inh – inhibitors of Lassa virus binding or cell entry | Potency, µM (doses to about 37.9 µM), for inactives: top-dose activity change, negative = inhibition, most hits filed as inhibitors | Lassa virus pseudotype entry inhibition, cell reporter | 300,000 tested, 1.2% active; calls by dose curve; tested in HEK293 cells; further: potency means the concentration at half of the fitted maximal effect; on the % scale 0 is the no-effect control and ±100 the full control effect; nearly all actives have a fitted effect of over 50% in size
* = called active by the depositor; [ ] = dose if it differs, or a comment. The full list was thinned out, with hits kept by preference.

Cc1ccc(C(=O)NCCN2CCC(n3c(=O)[nH]c4ccccc43)CC2)cc1F was read as AMA1-RON2 inh 3%.
CC(=O)c1c(C)[nH]c(C(=O)Nc2cccc(C)c2C)c1C was read as Marburg entry inh -11%[46.1 µM], Shiga toxin inh 17, AMA1-RON2 inh -1%, CHX counter -1 and Lassa entry inh 14%.
Screening CCOc1ccc(N2C(=O)NC(=O)/C(=C\c3ccc(N4CCOCC4)cc3C)C2=O)cc1 returned Marburg entry inh 15%[46.1 µM], Shiga toxin inh 6, AMA1-RON2 inh -16%, CHX counter 5 and Lassa entry inh 13%[46.1 µM].
Screening O=C(/C=C/Nc1ccc(F)c(Cl)c1)c1ccco1 returned Marburg entry inh inconclusive, Shiga toxin inh 142*, AMA1-RON2 inh -3%, CHX counter 68* and Lassa entry inh 20%.
C/C(N)=C(/C#N)C(=O)COC(=O)C1CCC(C(C)(C)C)CC1 (stereo not given) was read as Marburg entry inh -2%, Shiga toxin inh 56*, AMA1-RON2 inh 18%, CHX counter 16* and Lassa entry inh inconclusive.
Screening Cc1noc(C)c1C(=O)N1CCCC1 returned Marburg entry inh 15%, Shiga toxin inh -17, AMA1-RON2 inh -7%, CHX counter -6 and Lassa entry inh 0%.
Cc1ccc(C(=O)Nc2ccc(C(=O)/C=C/c3cccs3)cc2)cc1 was read as Marburg entry inh -17%, Shiga toxin inh 73*, AMA1-RON2 inh 6%, CHX counter 52* and Lassa entry inh inconclusive.
For COC(=O)Cn1cnc2ccccc2c1=O the results were Marburg entry inh -9%[46.1 µM], Shiga toxin inh -15, AMA1-RON2 inh -4%, CHX counter 4 and Lassa entry inh -6%.
Screening CCCC(=O)Nc1cc(-c2nc3ncccc3o2)ccc1Cl returned Marburg entry inh 18%[46.1 µM], Shiga toxin inh -10, AMA1-RON2 inh -10%, CHX counter 6 and Lassa entry inh 1%[46.1 µM].
`O=C(O)c1csc(-c2cccc(Cl)c2)n1` gave Shiga toxin inh 5, AMA1-RON2 inh -3% and CHX counter 9.7*.
`CC1=C(C)CC(C(=O)Nc2nccs2)C(C(=O)O)C1` (stereo not given) gave Marburg entry inh -9%[46.1 µM], Shiga toxin inh 8, AMA1-RON2 inh -6%, CHX counter 1 and Lassa entry inh 1%[46.1 µM].
`c1ccc2c(c1)Cc1ccccc1O2` gave AMA1-RON2 inh -12%.
For CCCCN(Cc1cc2cccc(C)c2[nH]c1=O)S(C)(=O)=O the results were Shiga toxin inh -2, AMA1-RON2 inh 0% and CHX counter 1.
For CC(=Nc1ccccc1N)c1c(O)n(C)c(=O)n(C)c1=O the results were Shiga toxin inh 72*, AMA1-RON2 inh -2% and CHX counter 24*.
COCCN(C(=O)COC(=O)CSc1ccc2ccccc2c1)c1c(N)n(Cc2ccccc2)c(=O)[nH]c1=O was read as Marburg entry inh 15%, AMA1-RON2 inh 3% and Lassa entry inh 9%.
Screening O=C(NCc1ccc(F)cc1)c1cc2n(n1)C(C(F)(F)F)CC(C1CC1)N2 (stereo not given) returned Shiga toxin inh 29, AMA1-RON2 inh -9% and CHX counter -5.
For Cc1c(C(=O)NC2CC2)oc2ccccc12 the results were AMA1-RON2 inh -4%.
COc1ccc(-c2nnc(SCc3ccccc3F)o2)cc1OC was read as Marburg entry inh -18%, Shiga toxin inh 52*, AMA1-RON2 inh 4%, CHX counter 21 and Lassa entry inh 0%.
COc1ccc(/C=C/C(=O)O/N=C(\N)c2cccnc2)cc1OC was read as Marburg entry inh 0%, Shiga toxin inh 25, AMA1-RON2 inh -4% and CHX counter 29*.
Screening CC1(C)Cc2c(sc(NC(=O)C(=O)N3CCN(CCO)CC3)c2C(N)=O)CO1 returned Shiga toxin inh -2, AMA1-RON2 inh 81% and CHX counter -1.
Cn1cc(C(=O)Nc2ccc3c(c2)CCC3)cn1 was read as Marburg entry inh inconclusive, Shiga toxin inh 75*, AMA1-RON2 inh -3%, CHX counter 56* and Lassa entry inh inconclusive.
`CC(=O)Nc1cccc(NC(=O)CSc2nc(=O)n(CCCN3CCOCC3)c3c2CCC3)c1` gave Marburg entry inh 2%, AMA1-RON2 inh -3% and Lassa entry inh 18%.
Screening COc1ccc(C2=NN(C(N)=S)C(c3ccccc3)C2)cc1 (stereo not given) returned Marburg entry inh -14%[46.1 µM], Shiga toxin inh 51*, AMA1-RON2 inh -10%, CHX counter 32* and Lassa entry inh -25%.
Screening Cc1cccc(NC(=O)COc2ccc(Br)cc2/C=N/O)c1 returned Marburg entry inh inconclusive, Shiga toxin inh 121*, AMA1-RON2 inh 3%, CHX counter 75* and Lassa entry inh inconclusive.
For CCCCOC(=O)Cn1nnc2sc(-c3ccccc3)cc2c1=O the results were Marburg entry inh 24%[46.1 µM] and Lassa entry inh 14%[46.1 µM].
For COc1ccc(CCNC(=O)c2ccc(CS(=O)Cc3ccc(C)cc3)o2)cc1OC (stereo not given) the results were Marburg entry inh -7%[46.1 µM], Shiga toxin inh -4, AMA1-RON2 inh 3%, CHX counter -2 and Lassa entry inh inconclusive.
Screening Brc1ccccc1-c1nnc(COc2ncnc3ccccc23)o1 returned Marburg entry inh -5%[46.1 µM], Shiga toxin inh -6, AMA1-RON2 inh 10%, CHX counter -1 and Lassa entry inh -15%.
Nc1nc2c(s1)CCc1ccccc1-2 was read as Shiga toxin inh 38*, AMA1-RON2 inh -19% and CHX counter 21*.
For COc1ccc(C(=O)Nc2cccnc2Sc2ccc(Cl)cc2)cc1 the results were Marburg entry inh 2%, Shiga toxin inh 47*, AMA1-RON2 inh 5%, CHX counter 27* and Lassa entry inh inconclusive.
`Cc1ccccc1OCCCC(=O)Nc1ccc2c(c1)OCO2` gave Marburg entry inh 13%, Shiga toxin inh active, AMA1-RON2 inh 0%, CHX counter 32* and Lassa entry inh -8%.
CN(C)c1ccc(NC(=O)/C=C/c2ccccc2Cl)cc1 was read as Marburg entry inh -12%, Shiga toxin inh 80*, AMA1-RON2 inh inconclusive, CHX counter 32* and Lassa entry inh -12%.
Screening Cc1ccc(C)c(OCCCC(=O)N2CCOCC2)c1 returned Marburg entry inh 10%, Shiga toxin inh 44*, AMA1-RON2 inh 6%, CHX counter 27* and Lassa entry inh 2%.
Cc1ccc(-c2nc3n(n2)Cc2ccccc2-3)cc1 was read as Marburg entry inh inconclusive, Shiga toxin inh 14, AMA1-RON2 inh -3%, CHX counter 20* and Lassa entry inh inconclusive.
`CC(C)(C)c1ccc(-c2noc(-c3ccno3)n2)cc1` gave Marburg entry inh inconclusive, Shiga toxin inh 82*, AMA1-RON2 inh 0%, CHX counter 51* and Lassa entry inh inconclusive.

Assay outcomes (PubChem BioAssay)
